{"source": "PubChem BioAssay AID602350", "about": "(Broad Institute, 2012)", "note": "Potency and affinity values are given separately. The source made the active and inactive calls.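 Rule for the calls: active = absorbance falls by 30% or more versus neutral controls, with a potency fitted within twice the top valid dose; inconclusive = no clear call, values can overlap the other calls; inactive = change opposite to expected direction, plus the rest.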", "data": [{"target": "Protein disulfide-isomerase (Homo sapiens) (UniProt P07237)", "sequence (P07237 whole entry, looked up)": "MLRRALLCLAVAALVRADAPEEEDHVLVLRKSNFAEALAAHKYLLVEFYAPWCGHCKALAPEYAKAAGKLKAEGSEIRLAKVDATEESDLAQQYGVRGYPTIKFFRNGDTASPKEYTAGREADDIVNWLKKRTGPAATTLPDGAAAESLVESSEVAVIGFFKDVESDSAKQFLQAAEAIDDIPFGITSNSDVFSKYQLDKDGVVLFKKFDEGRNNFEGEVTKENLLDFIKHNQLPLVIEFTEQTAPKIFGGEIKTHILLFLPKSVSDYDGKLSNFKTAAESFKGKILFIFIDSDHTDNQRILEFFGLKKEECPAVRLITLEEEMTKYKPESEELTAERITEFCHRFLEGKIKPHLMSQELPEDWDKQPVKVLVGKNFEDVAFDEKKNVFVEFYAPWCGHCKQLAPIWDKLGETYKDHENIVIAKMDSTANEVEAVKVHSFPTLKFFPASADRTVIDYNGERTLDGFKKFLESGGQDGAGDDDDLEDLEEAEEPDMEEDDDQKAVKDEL", "test": "PDI inhibitors, insulin aggregation turbidity, dose response, biochemical, absorbance, cherry-picked samples (AID 602350)", "details": "recombinant PDI insulin aggregation, absorbance 650 nm, 90 min; series mostly up to 19.5 µM", "values": [{"compound": "O=C(NCc1ccccn1)Nc1cccc(Cl)c1", "outcome": "inactive"}, {"compound": "CCCCn1c(SCC(=O)Nc2ccc(C)c(S(=O)(=O)N3CCOCC3)c2)nnc1C(CC)N(C)C", "note": "(configuration not stated)", "outcome": "inactive"}, {"compound": "CCCCN(C(=O)C1=CC=CN2CCS(=O)(=O)N=C12)c1ccccc1", "outcome": "inactive"}, {"compound": "CCCN(CCC)S(=O)(=O)c1ccc(C(=O)Nc2nnc(COC)o2)cc1", "outcome": "inactive"}, {"compound": "O=C(NCCN1CCOCC1)c1cccnc1SCc1ccccc1Cl", "outcome": "inactive"}, {"compound": "COc1cccc(-n2ccnc2SCC(=O)Nc2cc(OC)ccc2OC)c1", "outcome": "inactive"}, {"compound": "C[C@@H]1CN([C@H](C)CO)C(=O)Cc2cc(NC(=O)Nc3ccccc3)ccc2O[C@H]1CN(C)Cc1ccccc1", "outcome": "inactive"}, {"compound": "CCCCC1CCC(c2nc(-c3ccccn3)no2)CC1", "note": "(configuration not stated)", "outcome": "inactive"}, {"compound": "Cc1ccc2nsnc2c1NC(=O)c1cccnc1Cl", "outcome": "inactive"}, {"compound": "C[C@H]1CN([C@@H](C)CO)C(=O)Cc2cc(NC(=O)Nc3ccccc3)ccc2O[C@H]1CN(C)Cc1ccccc1", "outcome": "inactive"}, {"compound": "COc1cc(C2C(C(C)=O)=C(O)C(=O)N2CCc2c[nH]c3ccccc23)ccc1O", "note": "(configuration not stated)", "outcome": "inactive"}, {"compound": "NC(Cc1ccc(C(F)(F)F)cc1)c1csc(Nc2ccc(C(=O)NCCCO)cn2)n1", "note": "(configuration not stated)", "outcome": "inactive"}, {"compound": "CCOc1ccccc1CN1CCNC(=O)C1CC(=O)NCc1nccn1CC", "note": "(configuration not stated)", "outcome": "inactive"}, {"compound": "O=C1NC(Cc2ccc(O)cc2)c2nc3cc(Cl)ccc3c(=O)n2-c2ncccc21", "note": "(configuration not stated)", "outcome": "inactive"}, {"compound": "C[C@H](CO)N1C[C@H](C)[C@@H](CN(C)Cc2ccccc2)Oc2ccc(NC(=O)Nc3ccccc3)cc2CC1=O", "outcome": "inactive"}, {"compound": "CCOC(=O)c1c(CN2CCOCC2)n(-c2ccccc2)c2ccc(O)cc12", "outcome": "inactive"}, {"compound": "CCCCn1c(SCC(=O)NC2CCS(=O)(=O)C2)nc2ccccc2c1=O", "note": "(configuration not stated)", "outcome": "inactive"}, {"compound": "Cc1cc(NC(=O)COC(=O)C2CC(=O)N(c3ccccc3)C2)no1", "note": "(configuration not stated)", "outcome": "inactive"}, {"compound": "CCOC(=O)C1(CCOc2ccccc2)CCN(Cc2ccc(O)cc2)CC1", "outcome": "inactive"}, {"compound": "O=c1[nH]c(C2CCN(S(=O)(=O)c3ccc(C(F)(F)F)cc3)CC2)nc2c1nnn2Cc1ccc(F)cc1", "outcome": "inactive"}, {"compound": "CN(C)c1ccc(/C=C/C(=O)c2ccc(O)cc2)cc1[N+](=O)[O-]", "outcome": "inactive"}, {"compound": "S=C(NCCc1ccccc1)Nc1ccccn1", "outcome": "inactive"}]}]}
